Assay results: PubChem BioAssay AID1159580 (chemical genetic matrix, 2015)
Out of some 5,500 compounds screened, about 2,000 (36%) were called active. Not shown: some 18% with an inconclusive outcome. Rule as the data show it: active = normalized growth mostly below about 0.91 (no sharp cut-off); inconclusive = no clear call, values can overlap the other calls; inactive = mostly above about 0.92. The list shows a part of the results.

Experiment: chemical genetic growth profiling, strain panel (AID 1159580);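 also: tested at 20 µM; growth read once vehicle control cultures reached saturation at 30 °C; 1 = growth at the plate median or of vehicle wells; lower values mean less growth of the strain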
Details: S. cerevisiae deletion strains, growth OD
[1] = locus YDL101C, strain DUN1, active compounds read low
[2] = locus YHR030C, strain SLT2, active compounds read low
[3] = locus YHR079C, strain IRE1, active compounds read low
[4] = locus YJL095W, strain BCK1, active compounds read low
[5] = locus YJR066W, strain TOR1, active compounds read low
[6] = locus YLR113W, strain HOG1, active compounds read low
[7] = locus YNL183C, strain NPR1, active compounds read low
[8] = locus YOR231W, strain MKK1, active compounds read low
[9] = locus YPL256C, strain CLN2, active compounds read low
[10] = locus YAL013W, strain DEP1, active compounds read low
[11] = locus YBR229C, strain ROT2, active compounds read low
[12] = locus YCL061C, strain MRC1, active compounds read low
[13] = locus YDR150W, strain NUM1, active compounds read low
[14] = locus YEL061C, strain CIN8, active compounds read low
[15] = locus YGR078C, strain PAC10, active compounds read low
[16] = locus YHR087W, strain rtc3, active compounds read low
[17] = locus YJR043C, strain POL32, active compounds read low
[18] = locus YJR075W, strain HOC1, active compounds read low
[19] = locus YLR039C, strain RIC1, active compounds read low
[20] = locus YLR058C, strain SHM2 (second series), active compounds read low
[21] = locus YLR085C, strain ARP6, active compounds read low
[22] = locus YLR262C, strain YPT6, active compounds read low
[23] = locus YML094W, strain GIM5, active compounds read low
[24] = locus YMR219W, strain ESC1, active compounds read low
[25] = locus YMR263W, strain SAP30, active compounds read low
[26] = locus YNL153C, strain GIM3, active compounds read low
[27] = locus YNL298W, strain CLA4 (second series), active compounds read low
[28] = locus YNL322C, strain KRE1, active compounds read low
[29] = locus YNR030W, strain Alg12, active compounds read low
[30] = locus YOL006C, strain TOP1, active compounds read low
[31] = locus YPL055C, strain LGE1, active compounds read low
[32] = locus YPL241C, strain CIN2, active compounds read low
[33] = locus YPR135W, strain CTF4, active compounds read low

Measured: normalized growth

O=C(CSc1nnnn1-c1ccccc1)c1ccccc1
inactive: locus YAR019C, strain CDC15, active compounds read low 0.96 | locus YBL105C, strain PKC1, active compounds read low 0.958 | locus YBR135W, strain CKS1, active compounds read low 0.958 | locus YBR136W, strain MEC1, active compounds read low 0.955 | locus YBR160W, strain CDC28, active compounds read low 0.957 | locus YDL017W, strain CDC7, active compounds read low 0.962 | locus YDL028C, strain MPS1, active compounds read low 0.949 | [1] 0.983 | locus YDL108W, strain KIN28, active compounds read low 0.947 | locus YDL132W, strain cdc53, active compounds read low 0.954 | locus YDL214C, strain PRR2, active compounds read low 0.734 | locus YDR052C, strain DBF4, active compounds read low 0.966 | locus YDR054C, strain cdc34, active compounds read low 0.908 | locus YDR226W, strain ADK1, active compounds read low 0.959 | locus YER123W, strain YCK3, active compounds read low 0.677 | locus YER133W, strain GLC7, active compounds read low 0.775 | locus YFL009W, strain cdc4, active compounds read low 0.949 | locus YFL029C, strain CAK1, active compounds read low 0.949 | locus YFR003C, strain YPI1, active compounds read low 0.96 | locus YFR028C, strain CDC14, active compounds read low 0.959 | locus YHR082C, strain KSP1, active compounds read low 0.698 | locus YHR205W, strain SCH9, active compounds read low 0.661 | locus YIL147C, strain SLN1, active compounds read low 0.948 | locus YJL128C, strain PBS2, active compounds read low 0.948 | locus YJR016C, strain ILV3, active compounds read low 0.965 | [5] 0.486 | locus YKL193C, strain SDS22, active compounds read low 0.952 | locus YLR403W, strain SFP1, active compounds read low 0.663 | locus YMR001C, strain CDC5, active compounds read low 0.95 | locus YMR277W, strain FCP1, active compounds read low 0.946 | locus YNL006W, strain LST8, active compounds read low 0.951 | locus YNL161W, strain CBK1, active compounds read low 0.965 | locus YNL207W, strain RIO2, active compounds read low 0.93 | locus YNL222W, strain SSU72, active compounds read low 0.968 | locus YOL078W, strain AVO1, active compounds read low 0.941 | locus YOR061W, strain CKA2, active compounds read low 0.708 | locus YOR329C, strain SCD5, active compounds read low 0.959 | locus YPL209C, strain IPL1, active compounds read low 0.964 | locus YPR025C, strain CCL1, active compounds read low 0.961 | locus YPR106W, strain ISR1, active compounds read low 0.972 | locus YPR111W, strain DBF20, active compounds read low 0.964 | strain NNK1, active compounds read low 0.973 | strain TSCII, active compounds read low 0.948
active: locus YDR477W, strain SNF1, active compounds read low 0.663 | locus YFR019W, strain FAB1, active compounds read low 0.752 | locus YGR040W, strain KSS1, active compounds read low 0.655 | locus YGR052W, strain FMP48, active compounds read low 0.587 | locus YGR092W, strain DBF2, active compounds read low 0.431 | [2] 0.397 | [3] 0.437 | [4] 0.415 | locus YJL157C, strain FAR1, active compounds read low 0.664 | locus YJR066W, strain TOR1 (second series), active compounds read low 0.182 | locus YKL048C, strain ELM1, active compounds read low 0.799 | locus YKL067W, strain YNK1, active compounds read low 0.662 | locus YKL101W, strain HSL1, active compounds read low 0.641 | locus YKL203C, strain TOR2, active compounds read low 0.573 | [6] 0.618 | locus YLR133W, strain CKI1, active compounds read low 0.6 | locus YML070W, strain DAK1, active compounds read low 0.608 | locus YMR205C, strain PFK2 (second series), active compounds read low 0.696 | locus YNL020C, strain ARK1, active compounds read low 0.61 | [7] 0.505 | locus YNL307C, strain MCK1 (second series), active compounds read low 0.259 | locus YOL136C, strain PFK27, active compounds read low 0.529 | locus YOR119C, strain RIO1, active compounds read low 0.61 | [8] 0.448 | locus YPL031C, strain PHO85, active compounds read low 0.571 | locus YPL153C, strain RAD53, active compounds read low 0.538 | locus YPL204W, strain HRR25, active compounds read low 0.524 | [9] 0.758

CSc1nnnn1-c1c(C)cccc1C
inactive: [10] 0.998 | [11] 0.973 | [12] 0.996 | [1] 1.02 | [13] 1.02 | [14] 0.972 | [15] 0.982 | locus YGR229C, strain SMI1, active compounds read low 0.966 | [2] 0.96 | [16] 0.988 | locus YJL187C, strain SWE1, active compounds read low 0.979 | [17] 0.982 | [18] 0.998 | locus YKL190W, strain CNB1, active compounds read low 0.962 | [19] 0.969 | [20] 0.972 | [21] 0.999 | [22] 0.936 | [23] 1.08 | [24] 0.983 | [25] 1 | [26] 0.998 | [27] 0.984 | [28] 0.984 | [29] 1 | [30] 0.944 | [31] 1.01 | [32] 0.936 | [33] 1.01

O=C(CSc1nnnn1-c1ccccc1)NC1Cc2ccccc2C1
inactive: [10] 1.02 | [11] 0.998 | [12] 1.02 | [1] 1 | locus YDL134C, strain PPH21, active compounds read low 1 | [13] 0.988 | [14] 0.988 | [15] 1.02 | [2] 1.02 | [16] 0.99 | [17] 1.04 | [18] 1.01 | [19] 1.07 | [20] 0.996 | [21] 0.991 | [22] 1.07 | [23] 0.999 | [24] 0.996 | [25] 1 | locus YMR307W, strain GAS1, active compounds read low 1.06 | locus YNL128W, strain TEP1, active compounds read low 1 | [26] 1.03 | [27] 1.01 | [28] 0.999 | [29] 0.995 | [30] 0.944 | [31] 0.879 | [32] 0.985 | [33] 1.01

Cc1[nH]c(C)c(Cl)c(=O)c1Cl
inactive: locus YAL021C, strain ccr4, active compounds read low 1.01 | locus YAL026C, strain drs2, active compounds read low 1.01 | locus YAL030W, strain snc1, active compounds read low 0.998 | locus YBL061C, strain skt5, active compounds read low 1 | locus YBR009C, strain hhf1, active compounds read low 1.03 | locus YBR023C, strain chs3, active compounds read low 1 | locus YBR171W, strain sec66, active compounds read low 1 | locus YBR231C, strain swc5, active compounds read low 0.996 | locus YBR279W, strain paf1, active compounds read low 0.999 | locus YCL011C, strain gbp2, active compounds read low 1.01 | locus YCL016C, strain dcc1, active compounds read low 0.997 | [12] 0.998 | locus YCL069W, strain vba3, active compounds read low 0.997 | locus YCR088W, strain abp1, active compounds read low 1 | locus YDL005C, strain med2, active compounds read low 1.01 | locus YDL040C, strain nat1, active compounds read low 1 | locus YDR001C, strain nth1, active compounds read low 0.994 | locus YDR069C, strain doa4, active compounds read low 1.02 | locus YDR137W, strain rgp1, active compounds read low 1.01 | locus YDR159W, strain sac3, active compounds read low 0.981 | locus YDR195W, strain ref2 0.962 | locus YDR297W, strain sur2, active compounds read low 1.01 | locus YDR334W, strain swr1, active compounds read low 1 | locus YDR335W, strain msn5, active compounds read low 1 | locus YDR392W, strain spt3, active compounds read low 1.03 | locus YEL003W, strain gim4, active compounds read low 1.01 | locus YEL037C, strain rad23, active compounds read low 0.999 | locus YEL061C, strain CIN8 (second series), active compounds read low 1.01 | locus YER015W, strain faa2, active compounds read low 0.999 | locus YER016W, strain bim1, active compounds read low 0.995 | locus YER111C, strain swi4, active compounds read low 0.999 | locus YER155C, strain BEM2 (second series), active compounds read low 1.01 | locus YFR010W, strain ubp6, active compounds read low 1.01 | locus YGL167C, strain pmr1, active compounds read low 0.999 | locus YGL173C, strain kem1, active compounds read low 1 | locus YGL227W, strain vid30, active compounds read low 0.996 | locus YGL240W, strain doc1, active compounds read low 0.998 | locus YGL253W, strain hxk2, active compounds read low 1.01 | locus YHR013C, strain ard1, active compounds read low 0.979 | locus YHR027C, strain rpn1, active compounds read low 0.992 | [2] 1.04 | [3] 1.03 | locus YHR142W, strain chs7, active compounds read low 1.01 | locus YJL092W, strain hpr5, active compounds read low 0.996 | locus YJL095W, strain BCK1 (second series), active compounds read low 0.998 | [4] 0.983 | locus YJL115W, strain asf1, active compounds read low 1.01 | locus YJL129C, strain trk1, active compounds read low 0.992 | locus YJL154C, strain vps35, active compounds read low 0.999 | locus YJL164C, strain tpk1, active compounds read low 1.01 | locus YJL166W, strain qcr8, active compounds read low 1.01 | [5] 0.986 | locus YKL160W, strain elf1, active compounds read low 1 | locus YKR026C, strain gcn3, active compounds read low 1 | locus YKR091W, strain srl3, active compounds read low 1 | locus YLL001W, strain dnm1, active compounds read low 1 | locus YLL026W, active compounds read low 1 | locus YLL041C, strain sdh2, active compounds read low 1 | locus YLR027C, strain aat2, active compounds read low 1.01 | [6] 0.98 | locus YLR221C, strain rsa3, active compounds read low 0.997 | locus YLR258W, strain gsy2, active compounds read low 0.995 | locus YLR262C, strain YPT6 (second series), active compounds read low 1.03 | locus YLR320W, strain mms22, active compounds read low 1 | locus YLR342W, strain FKS1, active compounds read low 1 | locus YLR357W, strain rsc2, active compounds read low 1 | locus YLR370C, strain arc18, active compounds read low 0.998 | locus YLR384C, strain iki3, active compounds read low 0.995 | locus YML120C, strain ndi1, active compounds read low 1.01 | locus YMR058W, strain fet3, active compounds read low 1.01 | locus YMR125W, strain sto1, active compounds read low 0.994 | locus YMR129W, active compounds read low 0.993 | locus YMR205C, strain PFK2, active compounds read low 0.988 | locus YMR231W, strain pep5, active compounds read low 0.991 | locus YNL071W, strain lat1, active compounds read low 1 | [7] 0.972 | locus YNL209W, strain ssb2, active compounds read low 1.01 | locus YNL248C, strain rpa49, active compounds read low 1.01 | locus YNL322C, strain KRE1 (second series), active compounds read low 0.999 | locus YNR049C, strain mso1, active compounds read low 1 | locus YOR001W, strain rrp6, active compounds read low 1.01 | locus YOR070C, strain gyp1, active compounds read low 1.01 | locus YOR080W, strain dia2, active compounds read low 0.991 | locus YOR083W, strain WHI5, active compounds read low 1.01 | locus YOR106W, strain vam3, active compounds read low 1.02 | [8] 0.999 | locus YOR265W, strain rbl2, active compounds read low 1.01 | locus YOR270C, strain vph1, active compounds read low 1 | locus YOR290C, strain snf2, active compounds read low 0.999 | locus YPL051W, strain arl3, active compounds read low 1.01 | locus YPL078C, strain atp4, active compounds read low 1 | locus YPL106C, strain sse1, active compounds read low 1 | locus YPL240C, strain hsp82, active compounds read low 0.991 | [9] 1.02
